Records with an inconclusive call do not appear. Unmarked numbers belong to inactive results. Calls follow the shape of the dose curve; as a rule, active = well fitted inhibition curve with a large enough effect; inconclusive = small, poorly fitted or top-dose-only effect; inactive = flat fitted curve, though single readings scatter.
Molecular target: Calcium and integrin-binding protein 1 (Homo sapiens) (UniProt Q99828)
Experiment: Primary qHTS for Identification of Calcium Integrin Binding Protein 1 (CIB1) Competitor (AID 1508620); also: top concentration of the series differs between compounds
Conditions: CIB1-GST / FITC-alphaIIb peptide fluorescence polarization; series mostly up to 57.7 µM; activity change, negative = inhibition: at the top concentration
In short: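 Fluorescence polarization competition: GST-tagged CIB1 (1 uM final) preincubated with compound 15 min at room temperature, then FITC-labelled alphaIIb peptide (100 nM final) added. After 15 min at room temperature, polarization read at Ex 480/Em 540.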
% is scaled to controls: 0 for no effect and ±100 for the full control effect.

Chain of Calcium and integrin-binding protein 1 (Homo sapiens) (Q99828 whole entry, looked up): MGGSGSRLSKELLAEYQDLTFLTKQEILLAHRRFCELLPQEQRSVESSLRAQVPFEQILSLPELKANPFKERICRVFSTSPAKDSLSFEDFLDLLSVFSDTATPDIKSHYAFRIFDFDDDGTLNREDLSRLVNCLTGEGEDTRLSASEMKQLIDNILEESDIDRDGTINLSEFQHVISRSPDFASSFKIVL

Structure (SMILES)	activity change, negative = inhibition
CC1=C2C[C@H]3OC(=O)[C@H](O)[C@@]4(O)[C@@H](C)[C@@H](O)[C@H](O)C([C@@]2(C)[C@H](O)[C@@H](O)C1)[C@@]34C (some centres undefined)	-12.9%
CC(=O)OC12CC(C)C(OC(=O)c3ccccc3)C1/C=C(/C)C(OC(=O)c1ccccc1)CC(=O)C(C)(C)/C=C/C(C)C2=O (centres undefined)	-6.51% [at 30.2 µM]
O=C1OC(c2ccc(O)cc2)C(O)=C1Cc1ccccc1 (centres undefined)	-17.6% [at 114 µM]
C=C[C@]1(C)C[C@@H](OC(=O)CSC2C[C@H]3CC[C@@H](C2)N3C)[C@]2(C)[C@H](C)CC[C@]3(CCC(=O)[C@H]32)[C@@H](C)[C@@H]1O (some centres undefined)	0.458% [at 114 µM]
C/C=C/C=C/C(=O)OC1CC/C=C/C(O)C(O)C(CCC)OC1=O (centres undefined)	2.99%
CC(=O)N[C@H]1[C@H](O[C@H]2CC[C@]3(C)C4CC=C5[C@@H]6CC(C)(C)CC[C@]6(C(=O)O)[C@H](O)C[C@@]5(C)[C@]4(C)CC[C@H]3C2(C)C)O[C@H](CO)[C@@H](O)[C@@H]1O (some centres undefined)	3.68% [at 30.2 µM]
CC1=CCC2C(C)(C)CCCC2(C)C1CC12OC1C(O)C(CO)=CC2O (centres undefined)	-1.56%
COc1c2cc(c(O)c1OC)CCCCC(O)CCc1ccc(O)c-2c1 (centres undefined)	-8.66%
COC(=O)[C@@H](NC(=O)[C@H](CC(C)C)NC(=O)N(Cc1ccccc1)C[C@@H](O)[C@H](Cc1ccccc1)NC(=O)OC(C)(C)C)C(C)C	5.04% [at 30.2 µM]
COc1cc(O)c(C(=O)O)c(CCc2ccccc2)c1	-0.0599% [at 114 µM]
CC1(C)CC[C@]2(C(=O)O)CC[C@]3(C)C(=CCC4[C@@]5(C)CC[C@H](O[C@H]6O[C@H](C(=O)O)[C@@H](O)[C@H](O[C@@H]7O[C@H](CO)[C@H](O)[C@H](O)[C@H]7O)[C@H]6O)C(C)(C)C5CC[C@]43C)[C@@H]2C1 (some centres undefined)	-1.9% [at 30.2 µM]
CC1OC(O[C@@H]2[C@H](O)[C@@H](OC3OC(CO)C(O)C(O)C3O)[C@H](OC(=O)[C@]34CCC(C)(C)C[C@H]3C3=CCC5[C@@]6(C)CC[C@H](O[C@@H]7O[C@H](C(=O)O)[C@@H](O)[C@H](O[C@@H]8OC[C@@H](O)[C@H](O)[C@H]8O)[C@H]7O[C@@H]7O[C@H](CO)[C@H](O)[C@H](O)[C@H]7O)[C@@](C)(C=O)C6CC[C@@]5(C)[C@]3(C)C[C@H]4O)O[C@@H]2C)C(O)C(O)C1OC1OCC(O)C(O)C1O (some centres undefined)	-2.12% [at 12.4 µM]
CCC(C)/C=C(C)/C=C/C1=CC2=C(Cl)C(=O)C(C)(O)C(=O)C2(O)C(OC)O1 (centres undefined)	48%
COc1c2c(c(C)c3c1C(=O)OC3)OC1(C)CC(O)C34OC(OC)(CC(O)C3(C)C1C2)OC4(C)C (centres undefined)	-1.83%

From PubChem BioAssay (NCATS)
